From PubChem BioAssay (NCATS)
Records with an inconclusive call do not appear. Active and inactive are the calls of the source. Unless noted, calls follow the shape of the dose curve; as a rule, active = well fitted inhibition curve with a large enough effect; inconclusive = small, poorly fitted or top-dose-only effect; inactive = no such curve, though single readings can be large or run the other way.

Assay: High-throughput drug toxicity screening in the BPDCN cell line Gen2.2 (AID 1224824; call rule not given here;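 also: cells exposed to compounds for 48 h before reading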)
Settings: Gen2.2 BPDCN cells; at 45.8 µM (top of the series) unless noted
Summary of the method: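 Gen2.2 cells, 500 per well in phenol red-free RPMI with 10% FBS, exposed to compounds 48 h at 37 C, 5% CO2; viability by CellTiter-Glo luminescence. Percent activity scaled to DMSO (100%) and 9.2 uM bortezomib final (0%).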

Row | Compound | cell viability, % of control (lower = more cytotoxic)
1 | CC(=NNC(=S)N1CCC1)c1ccccn1 | 91.1%
2 | NC(=O)[C@@H](CCC(F)(F)F)N(Cc1ccc(-c2ncon2)cc1F)S(=O)(=O)c1ccc(Cl)cc1 | 127%
3 | O=c1cc(CN2CCOCC2)occ1OCCCCCSc1ccnc2cc(C(F)(F)F)ccc12 | 186%
4 | CC=CCC=CCCC(=O)[C@H]1O[C@@H]1C(N)=O | 7.55%
5 | CC=CCC(C)C(O)C1C(=O)NC(CC)C(=O)N(C)CC(=O)N(C)C(CC(C)C)C(=O)NC(C(C)C)C(=O)N(C)C(CC(C)C)C(=O)NC(C)C(=O)NC(C)C(=O)N(C)C(CC(C)C)C(=O)N(C)C(CC(C)C)C(=O)N(C)C(C(C)C)C(=O)N1C (stereo not drawn) | 8.39%
6 | CC(C)=CC[C@@H](O)C1=CC(=O)c2c(O)ccc(O)c2C1=O | 5.88%
7 | O=c1cc(N2CCOCC2)oc2c(-c3cccc4c3sc3ccccc34)cccc12 | 2.51%
8 | NC1=N[C@@]2(c3cc(NC(=O)c4ccc(F)cn4)ccc3F)COC[C@@H]2CS1 | 21.6%
9 | COc1ccc2cc(-c3nc(-c4ccc(S(C)=O)cc4)[nH]c3-c3ccncc3)ccc2c1 (stereo not drawn) | 470%
10 | O=C(O)[C@H]1O[C@H](Oc2cc3oc(-c4ccccc4)cc(=O)c3c(O)c2O)[C@H](O)[C@@H](O)[C@H]1O | 46.5%
11 | O=C(O)c1ccccc1C(=O)Nc1ccc(-c2ccccc2)cc1 | 156%
12 | CO[C@H]1C[C@@H]2CC[C@@H](C)[C@@](O)(O2)C(=O)C(=O)N2CCCC[C@@H]2C(=O)O[C@H]([C@H](C)C[C@@H]2CC[C@H](OCCO)[C@H](OC)C2)CC(=O)[C@H](C)C=C(C)[C@@H](O)[C@@H](OC)C(=O)[C@H](C)C[C@H](C)C=CC=CC=C1C | 10.1%
13 | NC1CCC(Nc2nc(Nc3ccc(C(=O)N4CCCCC4)cc3)c3ncn(-c4cccc(F)c4)c3n2)CC1 (stereo not drawn) | 208%
14 | Cc1ccn(-c2ccc(-c3ncco3)cc2)c(=O)c1-c1ccc2nc(N)ncc2c1 | 316%
15 | N#Cc1ccc(NC(=O)Nc2ccccc2Br)c2n[nH]nc12 | 183%
16 | COc1ccc2cccc(CCNC(C)=O)c2c1 | 206%
17 | COc1ccc(-c2coc3cc(O)ccc3c2=O)cc1 | 191%
18 | NC(=O)NN=Cc1ccc([N+](=O)[O-])o1 | 172%
19 | Cc1nnc(C(C)C)n1C1C[C@H]2CC[C@@H](C1)N2CC[C@H](NC(=O)C1CCC(F)(F)CC1)c1ccccc1 (stereo partly drawn) | 75.3%
20 | CN(C)C1CCN(C(=O)c2ccc(NC(=O)Nc3nc(N4CCOCC4)nc(N4CCOCC4)n3)cc2)CC1 | 6.71%
21 | Cc1c[nH]c(C=C2C(=O)Nc3ccccc32)c1CCC(=O)O | 45%
22 | CC(C(=O)O)c1ccc(-c2ccccc2)c(F)c1 (stereo not drawn) | 84.9%
23 | O=C(O)c1c(Cl)c(Cl)c(Cl)c(Cl)c1-c1c2cc(I)c(=O)c(I)c-2oc2c(I)c(O)c(I)cc12 | 96.1%

Assay: High-throughput drug toxicity screening in the BPDCN cell line Cal-1 (AID 1224825; call rule not given here)
Settings: Cal-1 BPDCN cell viability, qHTS; at 45.8 µM (top of the series) unless noted
Summary of the method: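 CellTiter-Glo luminescence after 48 h compound exposure; percent activity scaled with DMSO as 100% and bortezomib (9.2 uM final) as 0%. Cal-1 cells seeded at 500/well in RPMI, 10% FBS, no phenol red.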

Row | Compound | viability (% of control)
24 | Clc1ccc(CCC(Cn2ccnc2)Sc2c(Cl)cccc2Cl)cc1 (stereo not drawn) | 67.7%
25 | COC1CCC(N(C(=O)C2CCC(C)CC2)c2cc(C3=CCCCC3)sc2C(=O)O)CC1 (stereo not drawn) | 89.2%
26 | CCC(CC)[C@H](NC(C)=O)[C@@H]1[C@H](O)[C@@H](C(=O)O)C[C@@H]1N=C(N)N | 105%
27 | O=C(O)C=Cc1ccc(O)c(O)c1 | 8.99%
28 | O=C(NCc1ccccc1)c1csc(Nc2ccncn2)n1 | 2.12%
29 | C[N+](C)(C)CC(=O)O | 114%
30 | CC(C(=O)O)c1ccc(-c2ccccc2)c(F)c1 (stereo not drawn) | 96.9%

Assay: qHTS assay for measurement of the activity of small molecule inhibitors on Zika virus induced Caspase-3 activity in human iPSC derived neural progenitor cells (hNPCs) (AID 1224857); also: nearly all actives have a fitted effect of over 65% in size; also: potency is read from the fitted curve at half-maximal effect
Settings: hNPCs ZIKV-induced caspase-3/7, Caspase-Glo luminescence, 6 h; series mostly up to 45.7 µM
Summary of the method: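 Caspase-3/7 induction by a 6-hour ZIKV infection was quantified with a luminescent Caspase-Glo 3/7 reagent incubated 30 minutes at room temperature. Compounds were preincubated with hNPCs for 1 hour; inhibition was calculated against uninfected and infected control wells.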

Row | Compound | Potency
31 | C=C1C(=O)OC2C=C(C)CCC=C(C)CCC12 (stereo not drawn) | inactive
32 | NC(=O)c1cnc(-c2ccc(C3(N)CCC3)cc2)c(-c2ccccc2)c1 | inactive
33 | CC(=O)OC1C(C)OC(Oc2c(-c3ccc(O)cc3)oc3cc(O)cc(O)c3c2=O)C(O)C1OC(C)=O (stereo not drawn) | inactive
34 | NC(=O)c1cccc2[nH]c(-c3ccc([C@H]4CCCN4)cc3F)nc12 | 18.7 µM (active)
35 | CC1(C)CCC(CN2CCN(c3ccc(C(=O)NS(=O)(=O)c4ccc(NCC5CCOCC5)c([N+](=O)[O-])c4)c(Oc4cnc5[nH]ccc5c4)c3)CC2)=C(c2ccc(Cl)cc2)C1 | inactive
36 | Cc1c(O)cccc1C(=O)N[C@@H](CSc1ccccc1)[C@H](O)CN1C[C@H]2CCCC[C@@H]2C[C@@H]1C(=O)NC(C)(C)C | inactive
37 | CN[C@@H](C)C(=O)N[C@H]1CN(C(=O)CC(C)C)CC[C@H]2CC[C@@H](C(=O)NC(c3ccccc3)c3ccccc3)N2C1=O | inactive
38 | CC(=NNC(=S)N1CCC1)c1ccccn1 | 16.6 µM (active)
39 | NC(=O)[C@@H](CCC(F)(F)F)N(Cc1ccc(-c2ncon2)cc1F)S(=O)(=O)c1ccc(Cl)cc1 | inactive
40 | O=c1cc(CN2CCOCC2)occ1OCCCCCSc1ccnc2cc(C(F)(F)F)ccc12 | inactive
41 | CC=CCC=CCCC(=O)[C@H]1O[C@@H]1C(N)=O | inactive
42 | CC(C)=CC[C@@H](O)C1=CC(=O)c2c(O)ccc(O)c2C1=O | inactive
43 | O=c1cc(N2CCOCC2)oc2c(-c3cccc4c3sc3ccccc34)cccc12 | inactive
44 | NC1=N[C@@]2(c3cc(NC(=O)c4ccc(F)cn4)ccc3F)COC[C@@H]2CS1 | inactive
45 | COc1ccc2cc(-c3nc(-c4ccc(S(C)=O)cc4)[nH]c3-c3ccncc3)ccc2c1 (stereo not drawn) | inactive
46 | O=C(O)[C@H]1O[C@H](Oc2cc3oc(-c4ccccc4)cc(=O)c3c(O)c2O)[C@H](O)[C@@H](O)[C@H]1O | inactive
47 | O=C(O)c1ccccc1C(=O)Nc1ccc(-c2ccccc2)cc1 | inactive
48 | CO[C@H]1C[C@@H]2CC[C@@H](C)[C@@](O)(O2)C(=O)C(=O)N2CCCC[C@@H]2C(=O)O[C@H]([C@H](C)C[C@@H]2CC[C@H](OCCO)[C@H](OC)C2)CC(=O)[C@H](C)C=C(C)[C@@H](O)[C@@H](OC)C(=O)[C@H](C)C[C@H](C)C=CC=CC=C1C | inactive
49 | NC1CCC(Nc2nc(Nc3ccc(C(=O)N4CCCCC4)cc3)c3ncn(-c4cccc(F)c4)c3n2)CC1 (stereo not drawn) | 16.6 µM (active)
50 | Cc1ccn(-c2ccc(-c3ncco3)cc2)c(=O)c1-c1ccc2nc(N)ncc2c1 | inactive
51 | N#Cc1ccc(NC(=O)Nc2ccccc2Br)c2n[nH]nc12 | inactive
52 | COc1ccc2cccc(CCNC(C)=O)c2c1 | inactive
53 | COc1ccc(-c2coc3cc(O)ccc3c2=O)cc1 | 18.7 µM (active)
54 | NC(=O)NN=Cc1ccc([N+](=O)[O-])o1 | inactive
55 | Cc1nnc(C(C)C)n1C1C[C@H]2CC[C@@H](C1)N2CC[C@H](NC(=O)C1CCC(F)(F)CC1)c1ccccc1 (stereo partly drawn) | inactive
56 | CN(C)C1CCN(C(=O)c2ccc(NC(=O)Nc3nc(N4CCOCC4)nc(N4CCOCC4)n3)cc2)CC1 | inactive
57 | Cc1c[nH]c(C=C2C(=O)Nc3ccccc32)c1CCC(=O)O | inactive
58 | O=C(O)c1c(Cl)c(Cl)c(Cl)c(Cl)c1-c1c2cc(I)c(=O)c(I)c-2oc2c(I)c(O)c(I)cc12 | inactive
